The text below walks through data of PubChem BioAssay (NCI).

Test [1] in a line: NCI Yeast Anticancer Drug Screen. Data for the rad50 strain (AID 155).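 Further: 0% = growth of vehicle-only cultures of the same strain.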 To be noted: S. cerevisiae rad50 strain growth inhibition; at 50.0 µM; hits give high values. The procedure, abridged:
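Yeast carrying a defined DNA repair defect were exposed to test compounds, and growth was compared with vehicle-treated controls to give percent inhibition.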

Test [2] is described as follows: NCI Yeast Anticancer Drug Screen. Data for the mec2-1 strain (AID 157). The note with it: S. cerevisiae mec2-1 strain, at 50.0 µM, hits give high values. The procedure, abridged: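 Cells of the genetically defined mec2-1 yeast strain are incubated with test compound. Inhibition of growth is calculated against vehicle-treated controls.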
A short description of test [3]: NCI Yeast Anticancer Drug Screen. Data for the sgs1 mgt1 strain (AID 161).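 Further: 0% = growth of cultures given vehicle only.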 The note with it: S. cerevisiae sgs1 mgt1 strain, at 50.0 µM, hits give high values. The gist of the method: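 Mutant yeast exposed to compound; growth scored against vehicle-only wells.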
Test [4] in a line: NCI Yeast Anticancer Drug Screen. Data for the cln2 rad14 strain (AID 165).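 Further: 0% = growth equal to vehicle treated cultures.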 The note with it: S. cerevisiae cln2 rad14 strain, at 50.0 µM, hits give high values. The procedure, abridged:
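The screen exposed genetically defined yeast (cln2 rad14) to test compounds and scored growth inhibition relative to vehicle-treated controls.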

Test [5] can be described thus: NCI Yeast Anticancer Drug Screen. Data for the bub3 strain (AID 167). The note with it: S. cerevisiae bub3 mutant strain, at 50.0 µM, hits give high values. The procedure, abridged: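 Compounds were applied to a genetically altered yeast strain carrying a cell-cycle control defect. Growth inhibition was scored against vehicle-treated controls.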
A short description of test [6]: NCI Yeast Anticancer Drug Screen. Data for the mlh1 rad18 strain (AID 175). To be noted: S. cerevisiae mlh1 rad18 strain growth inhibition; at 50.0 µM; hits give high values. The gist of the method:
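Compound-treated yeast growth, normalised to vehicle controls. Strain bears defined DNA repair mutations.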

This is part of a sample that, as a whole, favours compounds with a hit. Of some 79,000 tested, about 15% had one in any assay. Unmarked numbers belong to inactive results. Activity calls are given as the source filed them. No stated cut-off is given here; in the data, active means growth inhibition above about 70%; inactive means the rest.

As for `CCOC(=O)C(=O)Nc1ccc2cc(OC)ccc2c1C#N`, the growth inhibition is 13.8% in test [1]; 14.2% in test [2]; 14.8% in test [3]; 35.2% in test [4]; 19.4% in test [5]; -17.8% in test [6].
For `Cc1ccnc(Nc2nnc(Nc3cc(C)ccn3)c3ccccc23)c1`, the growth inhibition in test [1] is -20.8%; in test [2] it was -12.6%; in test [3], -5.85%; in test [4], -22%; in test [5], -3.8%; in test [6], -4.45%.
Turning to `COc1ccc(C(C#N)NC23CC4CC(CC(C4)C2)C3)cc1OC` (centres undefined), the growth inhibition in test [1] is -11.8%; in test [2], -19.8%; in test [3] it was -25.1%; in test [4], -15.2%; in test [5], -56.2%; in test [6], -19.5%.
Consider `COc1ccc(-c2cc(-c3ccccc3)nc(/N=C\c3ccccc3)n2)c(O)c1`, for which the growth inhibition in test [1] is -10.7%; in test [2], -20.4%; in test [3] it was -15.5%; in test [4], -17.9%; in test [5], -34.7%; in test [6] it was -51.2%.
Regarding `CN(C)/C(=N\N=C(/c1ccc(Cl)cc1)N(C)C)c1ccc(Cl)cc1`, the growth inhibition was -15.8% in test [1]; -8.25% in test [2]; 1% in test [3]; -24.9% in test [4]; -19.1% in test [6].
For `CC(C)(C)C(=O)/C=C(\OB(F)F)C(C)(C)C`, in that order: 2.25%, -5.2%, -9.15%, 26.9% and 5.25%.
For `CN1CCN(C(=O)/C(=C/c2ccccc2)NC(=O)c2ccccc2)CC1`, in that order: -6.8%, 4%, 8.05%, -12.7% and 8.1%.
The like results for `Cc1ccc(C(=O)C[n+]2ccccc2)c(O)c1` were, in that order, -5.45%, -9.9%, 8.85%, -38% and 14.1%.
Regarding `CCOC(=O)CNc1ccccc1[N+](=O)[O-]`, the growth inhibition was -2.05% in test [1]; 5.8% in test [2]; -5.4% in test [3]; 12.3% in test [4]; -3.75% in test [6].
The like results for `CN(c1cn(C2CC[C@@H](CO)O2)c(=O)[nH]c1=O)C1CCCCC1` (some centres undefined) were, in that order, -35.8%, -13.4%, -58.4%, -6% and -41.5%.
`O=c1[nH]c2ccc([N+](=O)[O-])cc2nc1/C=C(\O)c1ccccc1`: the growth inhibition in test [1] was -9.85%; in test [2] it was 14.3%; in test [3], -24.4%; in test [4], -31.1%; in test [6] it was -46.5%.
The like results for `O=C1N(c2cccc(F)c2)C(=O)N1c1cccc(F)c1` were, in that order, 27.4%, 3.3%, -9.1%, 13.2% and 5.5%.
Consider `CCOc1ccc(/C=C2\N=C(c3ccc([N+](=O)[O-])cc3)OC2=O)cc1`, for which the growth inhibition in test [1] is 11.2%; in test [2] it was 19.8%; in test [3], 3%; in test [4], 3.45%; in test [6] it was 8.15%.
For `COc1ccccc1C(CC(=O)c1ccccc1)Sc1ccccc1N` (centres undefined), in that order: 26.9%, 33.9%, 38.8%, 4.1% and 12.3%.
The like results for `COC(=O)O[C@H]1CC[C@@]2(C)C(=CC[C@H]3[C@@H]4CC[C@H]([C@H](C)CCCC(C)C)[C@@]4(C)CC[C@@H]32)C1` were, in that order, -21.6%, -29.8%, -5.6%, 6.75% and -5.3%.
The like results for `C=CCCCCCCCCC(=O)NCCCN1CCOCC1` were, in that order, 77.5% (active), 76.1% (active), 93.5% (active), 83.6% (active) and 94.7% (active).
With `CC1OC(=O)/C(=C\N(C)C)C1=O` (centres undefined), the growth inhibition in test [1] is 1.25%; in test [2], 9%; in test [3] it was 13.2%; in test [4], 42.5%; in test [6], 8.6%.
Regarding `O/N=C1\C(=C\c2ccc3c(c2)OCCO3)CCCC1C(NO)c1ccc2c(c1)OCCO2` (centres undefined), the growth inhibition in test [1] was 13.1%; in test [2], 16.7%; in test [3], 29.9%; in test [4] it was 2.8%; in test [6] it was 6.15%.
The like results for `O=C1OC(c2ccccc2)(c2ccccc2)CC1c1ccccc1` (centres undefined) were, in that order, 9.05%, 7.5%, 12.8%, -44% and 20.7%.
The like results for `O=C(O)c1c[nH]c2c(ccc3[nH]cc(C(=O)O)c(=O)c32)c1=O` were, in that order, -14.1%, -36.4%, -33.2%, -32.2% and -13.6%.
For `O=C(NCCCN1CCCCCC1)C(c1ccccc1)C1CCCCC1` (centres undefined), in that order: 25.3%, -16.4%, 49.4%, 13.9% and 36.1%.
In the case of `C=C1N(C)c2ccccc2C1(C)C`, the growth inhibition was 22.7% in test [1]; 10.2% in test [2]; -12.2% in test [3]; 29.4% in test [4]; 17.3% in test [6].
The like results for `CCCNC(=S)/N=C/c1c(O)c2ccccc2[nH]c1=O` were, in that order, -40%, -44.6%, -11.7%, 12.3% and -13.6%.
Consider `Cc1ccccc1NC(=O)Cc1csc2[n+]1C(=O)/C(=C\c1ccc3c(c1)OCO3)S2`, for which the growth inhibition was 22.9% in test [1]; 7.6% in test [2]; 17.9% in test [3]; 3% in test [4]; 7% in test [6].
Take `COC(=O)C([O][Ge]([CH3])([CH3])[CH3])c1ccccc1` (centres undefined): the growth inhibition was 8.75% in test [1]; -15.1% in test [2]; -1.5% in test [3]; 21.2% in test [4]; -12.7% in test [6].
In the case of `COC(=O)C(NC(=O)C(CC(=O)OC(C)(C)C)NC(=O)OC(C)(C)C)C(O)c1ccccc1` (centres undefined), the growth inhibition is -35.6% in test [1]; -23.9% in test [2]; -22.4% in test [3]; -0.75% in test [4]; -0.85% in test [6].
The like results for `Cc1ccc(S(=O)(=O)NNc2nc(N3CCCCC3)nc(N3CCCCC3)n2)cc1` were, in that order, -1.25%, -2.4%, 8.2%, -17.9% and 19.6%.
As for `COC(=O)c1ccc(C(=O)OC)c2nc3ccccc3nc12`, the growth inhibition is 13.1% in test [1]; 9.35% in test [2]; 8.45% in test [3]; 8.9% in test [4]; 7.6% in test [6].
On to `CN(C)c1ccc(C2N(C)CCN2C)cc1`, for which the growth inhibition in test [1] was -10.4%; in test [2], 6.85%; in test [3] it was 9.85%; in test [4] it was -1.8%; in test [6] it was -12.8%.
The like results for `COc1ccc(/C=N/N2CCN(/N=C/c3ccc(OC)c(OC)c3)CC2)cc1OC` were, in that order, 22.9%, 0.65%, 3.25%, 19.1% and 1.15%.
The like results for `Oc1ccccc1/C=N/c1nc(-c2ccccc2)cs1.[Co].[O-]c1ccccc1/C=N/c1nc(-c2ccccc2)cs1` were, in that order, 19.2%, 5.9%, 9.8%, 22.4% and 21.2%.
`O=C(O)c1ccc(S(=O)(=O)N=Nc2c(O)[nH]c3ccccc23)cc1`: the growth inhibition is -6.6% in test [1]; -5.2% in test [2]; -35% in test [3]; -1.15% in test [4]; -7.45% in test [6].
The like results for `Cc1cccc(Cl)c1N=Nc1c(C)nc(N)nc1-c1ccccc1` were, in that order, 7.1%, 15.8%, 5.8%, -11.5% and 7.8%.
As for `O=S1Nc2ccccc2[C@H]2[C@@H]1[C@H]1O[C@@H]2c2ccccc21` (some centres undefined), the growth inhibition in test [1] is -3.6%; in test [2] it was -5.65%; in test [3] it was -23.6%; in test [4] it was -27.6%; in test [6], -0.85%.
`CC(C)(C(=O)Cc1ccccc1)c1ccccc1`: the growth inhibition in test [1] was -29.5%; in test [2], -21.4%; in test [3], -10.2%; in test [4] it was 31.1%; in test [6], -11.3%.
As for `O=c1c(SCc2ccc(Cl)cc2)c(SCc2ccc(Cl)cc2)cnn1-c1ccccc1`, the growth inhibition in test [1] was -5.7%; in test [2] it was -17.2%; in test [3], 19.2%; in test [4], 6.65%; in test [6], 13.1%.
The like results for `O=C(Oc1c(Cl)cc([N+](=O)[O-])cc1[N+](=O)[O-])Sc1ccccc1` were, in that order, 99.4% (active), 99.7% (active), 99.5% (active), 99.2% (active) and 99.5% (active).
Take `CCOC(=O)C(Cc1c[nH]c2ccccc12)NC(C)=O` (centres undefined): the growth inhibition is 22.2% in test [1]; 28.6% in test [2]; 23.6% in test [3]; -9.9% in test [4]; 19.2% in test [6].
For `Nc1nc(N)c2c(n1)NCN(OCCOc1ccc(Cl)cc1Cl)C2`, in that order: 1.1%, 3%, 9.15%, -26.8% and 9.8%.
For `O=P(O)(O)c1ccc(I)cc1`, in that order: 10.5%, -30.6%, -12.4%, 0.75% and -5.9%.
For `Cn1nc(Br)c(=O)n(C)c1=O`, in that order: -17.9%, -11.1%, -14.8%, -3.15% and -10.4%.
With `O=C(c1cc([N+](=O)[O-])cc([N+](=O)[O-])c1)N1CCCC1`, the growth inhibition in test [1] is -45.8%; in test [2], -20.7%; in test [3], -2.75%; in test [4] it was -25.1%; in test [6] it was 9.2%.
For the compound `COC(=O)CCC1(CCC(=O)OC)CCCCCCC(CCC(=O)OC)(CCC(=O)OC)C(=O)C1=O`, the growth inhibition was -11.6% in test [1]; -0.5% in test [2]; -1.25% in test [3]; -2.45% in test [4]; 19.8% in test [6].
Take `C=CCOC(=O)C1CC=CCC1C(=O)OCC=C` (centres undefined): the growth inhibition in test [1] is -17.6%; in test [2] it was -26.9%; in test [3], -17.9%; in test [4], -15.2%; in test [6] it was -9.8%.
